Shown are actives, neighbours in structure and some others; about 3.1% of the full set was active somewhere.
BRCT PPI green: qHTS Assay for Inhibitors of BRCT-Phosphoprotein Interaction (Green Fluorophore); Breast cancer type 1 susceptibility protein (Homo sapiens), P38398; BRCA1 BRCT-phosphopeptide binding, green fluorescence polarization; Potency, µM (titrated, usually from 76.9 µM), actives largely listed as inhibitors; 75,000 tested, 0.05% active; AID 875, 2007
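Fluorescence polarization: His-tagged BRCT (~35 kDa BRCA1 C-terminus, 250 nM) bound to 100 nM fluorescein-labeled phosphorylated 10-aa BACH1 peptide, pH 7.3 phosphate buffer with DTT and Tween 20. Compounds incubated 12 min at room temperature; inhibition read as lowered polarization.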
Tau filament bind: qHTS Assay for Tau Filament Binding; Microtubule-associated protein tau (Homo sapiens), P10636; AID 596, 2007; Potency, µM (highest dose often 57.1 µM); recombinant tau filaments, thioflavin S fluorescence, 15 h; filaments grown with octadecylsulfate alongside compound; 71,000 tested, 2% active;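 also: actives lower thioflavin S fluorescence by blocking filaments or displacing dye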
Target sequence (P10636 whole entry, looked up): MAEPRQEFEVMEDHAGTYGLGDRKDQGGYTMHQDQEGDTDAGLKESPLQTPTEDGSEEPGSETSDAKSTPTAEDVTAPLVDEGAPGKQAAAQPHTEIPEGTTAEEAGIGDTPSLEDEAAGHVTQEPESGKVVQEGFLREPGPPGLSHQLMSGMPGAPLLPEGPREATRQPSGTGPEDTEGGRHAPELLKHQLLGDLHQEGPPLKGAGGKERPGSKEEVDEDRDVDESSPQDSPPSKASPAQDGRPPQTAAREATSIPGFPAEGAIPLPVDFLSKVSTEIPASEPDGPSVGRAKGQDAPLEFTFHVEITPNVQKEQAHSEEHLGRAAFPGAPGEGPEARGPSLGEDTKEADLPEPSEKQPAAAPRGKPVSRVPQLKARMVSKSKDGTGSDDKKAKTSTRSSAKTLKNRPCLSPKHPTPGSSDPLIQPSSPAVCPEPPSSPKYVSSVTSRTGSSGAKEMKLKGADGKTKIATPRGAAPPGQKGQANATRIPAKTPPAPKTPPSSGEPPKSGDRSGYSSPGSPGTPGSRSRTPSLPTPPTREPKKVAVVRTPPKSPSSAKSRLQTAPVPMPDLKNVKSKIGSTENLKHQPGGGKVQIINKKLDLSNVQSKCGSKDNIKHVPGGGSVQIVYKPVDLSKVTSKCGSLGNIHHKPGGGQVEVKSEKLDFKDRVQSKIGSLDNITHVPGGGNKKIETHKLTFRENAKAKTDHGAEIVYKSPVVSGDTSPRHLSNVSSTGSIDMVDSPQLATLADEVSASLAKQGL
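His-tagged recombinant human tau (exons 2, 3, 10; 1 uM final) fibrillized with 30 uM sodium octadecylsulfate, 15 h at 37 C, in pH 7.4 HEPES buffer with 10 uM thioflavine S and 5 mM DTT. Reduced ThS fluorescence (450/510 nm) marks activity.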
15-hLO inh: qHTS Assay for Inhibitors of 15-hLO (15-human lipoxygenase) | AID 887, 2007 | 74,000 tested, 1.4% active | Potency, µM (titrated, usually from 57.1 µM), hits mostly inhibitors | purified 15hLO-1, xylenol orange hydroperoxide absorbance; also: nearly all actives have a fitted effect of over 55% in size
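Readout: Fe(III)-xylenol orange absorbance, 573-to-405 nm ratio as reaction progress. Enzyme 40 nM purified human 15hLO-1, substrate 50 uM arachidonic acid, 6 min RT after 15 min compound preincubation; Hepes pH 7.5 buffer with Triton X-100.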
TsaE inh: qHTS Assay for Inhibitors of YjeE. Potency, µM. 71,000 tested, 0.05% active. purified YjeE enzyme, qHTS inhibition assay. tRNA threonylcarbamoyladenosine biosynthesis protein TsaE (Escherichia coli (strain …
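Purified YjeE (10 uM) with BODIPY Texas Red-labeled ADP probe (2 uM); compounds pin-transferred, 15 min at room temperature. Binding inhibition read as decreased fluorescence polarization; ADP titration as control.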
DNA Pol III inh: qHTS Assay for Inhibitors of DNA Polymerase III Holoenzyme System | reconstituted DNA polymerase III holoenzyme replication, biochemical | Potency, µM (titrated, usually from 57.1 µM) | 71,000 tested, 0.25% active
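Reconstituted *E. coli* holoenzyme (0.35 nM Pol III, 1 nM beta, 154 nM SSB, 2 nM primase) was preincubated with compound for 15 min at RT. Synthesis on 1.4 nM ssM13Gori ran 35 min, then was stopped with PicoGreen/EDTA and read as dsDNA fluorescence.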
BRCT inh red: qHTS Assay for Inhibitors of BRCT-Phosphoprotein Interaction (Red Fluorophore) | Breast cancer type 1 susceptibility protein (Homo sapiens), P38398 | BRCT-phosphopeptide binding, red fluorescence polarization | Potency, µM (series often up to 76.9 µM), actives largely listed as inhibitors | 75,000 tested, 0.03% active | AID 892, 2007
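Fluorescence polarization: 100 nM His-tagged BRCA1 BRCT with 100 nM TAMRA-labelled phospho-BACH1 decapeptide, phosphate buffer pH 7.3 with 150 mM NaCl, DTT, 0.01% Tween 20; 12 min RT. Binding inhibition seen as FP decrease.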
Hits are given with their value; – = inactive; ? = inconclusive; · = no result shown; ! = not confirmed by another sample; [ ] = another dose, or the depositor's remark. Calls follow the shape of the dose curve; as a rule, active = well fitted curve in the direction sought with a large enough effect; inconclusive = small, poorly fitted or top-dose-only effect, or another doubt; inactive = no such curve, though single readings can be large; an effect the other way counts as inactive or inconclusive.

SMILES	BRCT PPI green	Tau filament bind	15-hLO inh	TsaE inh	DNA Pol III inh	BRCT inh red
CC(=O)O.CC(=O)O.[Cd]	–	·	16µM	·	·	–
CO[C@@H]1CC=C2CCN3CCC4=C(CC(=O)OC4)[C@]23C1	–	–	–	–	–	–
CN(C)c1ccc(P(=S)(N(C)C)N(C)C)cc1	–	–	–	–	–	–
C[C@@H]1[C@H]2C=C[C@@H]1[C@@H](c1c3ccc(=O)c(O)c-3oc3c(O)c(O)ccc13)[C@@H]2C(=O)O	?	?	?	–	0.13µM	?
C[C@H](N)[C@H](O)c1ccc(O)c(O)c1	–	–	3.2µM!	–	5µM	–
CCC(=NCCO)c1c(O)n(C2CCCCC2)c(=O)[nH]c1=O	–	–	–	–	–	–
C=CCc1c(C)[nH]c(=S)c(C#N)c1C	–	–	16µM	–	–	–
C[C@@H]1Cc2cc3c(cc2C(c2ccc(N)cc2)=NN1)OCO3	–	40µM	?	–	–	–
O=C1C2CC=CCC2C(=O)N1SC(Cl)(Cl)Cl (stereo not drawn)	–	–	?	–	40µM!	–
C[C@@H](O)CN(CCN(C[C@@H](C)O)C[C@@H](C)O)C[C@@H](C)O.O=[N+]([O-])O.[Cu]	–[15.4 µM]	?	4µM	–	–[11.4 µM]	–[15.4 µM]
COC1=C[C@H]2[C@@H]3Cc4ccc(OC)c(O)c4[C@@]2(CCN3C)CC1=O	·	?	·	–	–	·
COc1ccc(OC)c(C(O)C(C)N)c1 (stereo not drawn)	–[3.08 µM]	·	–	·	·	–
CN1CCc2cc(O)cc3c2[C@H]1Cc1ccc(O)c(O)c1-3	–	–	–	–	–	–
CC[C@@]12CCCN3CC[C@@]4(c5ccc(OC)c(O)c5N(C(C)=O)[C@H]4CC1)[C@H]32	·	–	·	–	–	·
CC(C)n1cc2c3c(cccc31)[C@@H]1C[C@H](C(=O)O[C@@H](C)[C@H](C)O)CN(C)[C@H]1C2	–	–	–	–	–	–
CCCN1CCc2cc(O)cc3c2[C@H]1Cc1ccc(O)c(O)c1-3	–	25µM	–	–	–	–
C=CCCN1C[C@@H]2C[C@H](C1)c1cccc(=O)n1C2	·	–	·	–	–	·
O=c1cc(-c2ccc(O)c(O)c2)oc2cc(O)cc(O)c12	–	?	2.5µM	–	?	–
CC1=CC(=O)NP(=O)(Oc2ccc3ccccc3c2)N1 (stereo not drawn)	–	–	13µM	–	–	–
C=C1C/C(=C\C)C(=O)O[C@@H]2CCN3CC=C(COC(=O)[C@]1(C)O)[C@H]23	·	?	·	–	–	·
CSC([N-]/N=C/c1cccc(C)n1)=[S]=[Cu].CS[C@H]([S-])[N-]/N=C/c1cccc(C)n1	–[15.4 µM]	?	?	–	–[11.4 µM]	–[15.4 µM]
N[C@H](Cn1cc(I)c(=O)[nH]c1=O)C(=O)O	·	–	·	–	–	·
Cn1c(O)c(C=NCc2ccco2)c(=O)n(C)c1=O	–	–	32µM	–	–	–
COc1ccc(C[C@@H]2NC[C@H](O)[C@H]2OC(C)=O)cc1	·	?	·	–	–	·
O=C1C(Cl)=C(Cl)C(=O)C(Cl)=C1Cl	–[3.08 µM]	–	0.16µM	?	–	–
SMILES	BRCT PPI green	Tau filament bind	15-hLO inh	TsaE inh	DNA Pol III inh	BRCT inh red
N=C(N)c1c(O)n(C2CCCCC2)c(=O)n(C2CCCCC2)c1=O	–	16µM	–	–	–	–
O=C1C[C@H]2OCCC=C3CN4CC[C@@]56c7ccccc7N1[C@@H]5[C@H]2[C@H]3C[C@@H]46	·	–	·	–	–	·
Nc1c(C(=O)NCCN2CCOCC2)c2nc3ccccc3nc2n1Cc1ccco1	–	–	13µM	–	–	–
CN(C)c1ccc(N=Nc2ccccc2)cc1	–	16µM	–	–	–	–
CN1CCN(c2ccc([N+](=O)[O-])c3[nH]o[n+](=O)c23)CC1	–[15.4 µM]	–[11.4 µM]	–[11.4 µM]	–	–[11.4 µM]	–[15.4 µM]
N[C@H](CCl)C(=O)O	–	–	–	–	–	–
C=C(C)[C@H]1Cc2c(ccc3c2O[C@H]2COc4cc(OC)c(OC)cc4[C@@H]2C3=O)O1	–	–	–	–	–	–
C[N+]1(C)CCc2cc3c(cc2[C@@H]1[C@@H]1OC(=O)c2c1ccc1c2OCO1)OCO3	–	–	–	–	–	–
C/C=C(\C)C(=O)O[C@@H]1C(C)=C2[C@H]([C@@H]1OC(=O)CCCCCCC)[C@@](C)(OC(C)=O)C[C@@H](OC(=O)CCC)[C@@]1(O)[C@H]2OC(=O)[C@]1(C)O	–	–	20µM	–	–	–
C=C1CC[C@H](O)C/C1=C/C=C1\CCC[C@]2(C)[C@@H]([C@H](C)CCCC(C)C)CC[C@@H]12	–	?	16µM	–	–	–
COc1ccc(C2=NCC(=O)N(CC(=O)NCc3ccco3)c3sc4c(c32)CCCC4)cc1	–	–	?	–	–	–
C[C@@]12C=CC(=O)C=C1CC[C@@H]1C2=CC[C@]2(C)[C@@H]1CC[C@H]2C(=O)CN1CCN(c2cc(N3CCCC3)nc(N3CCCC3)n2)CC1	–	6.3µM	?	?	–	–
O=c1cccc2n1C[C@H]1C[C@@H]2CN(CCO)C1	·	–	·	–	–	·
CC(C)[N+](=O)[O-]	–	–	–	–	–	–
Cc1cccc(C2=NCC(=O)N(CC(=O)NCc3ccco3)c3sc4c(c32)CCCC4)c1	–	–	25µM	–	–	–
NCCCCN=C(N)N	–[3.08 µM]	40µM!	?	–	–	–
COC(=O)[C@@H]1C[C@@H]1[C@@H](NP(=O)(c1ccccc1)c1ccccc1)c1ccccc1	·	–	·	–	–	·
Ic1ccccc1CN[C@@H]1C2CCN(CC2)[C@H]1C(c1ccccc1)c1ccccc1	–	–	–	–	–	–
CC(=NCc1ccco1)c1c(O)n(C)c(=O)n(C)c1=O	–	–	–	–	–	–
O=C(NC(=O)c1c(F)cccc1F)Nc1cc(Cl)c(OC(F)(F)C(F)C(F)(F)F)cc1Cl (stereo not drawn)	–[3.08 µM]	·	16µM	·	·	–
CC(C)C[C@H]1C(=O)N2CCC[C@@H]2[C@]2(O)O[C@](NC(=O)[C@H]3C=C4c5cccc6[nH]cc(c56)C[C@H]4N(C)C3)(C(C)C)C(=O)N12	·	–	·	–	–	·
CCCCn1c(N)c(C(=O)NCCN2CCOCC2)c2nc3ccccc3nc21	–	–	–	–	–	–
CC(=O)[O-].CC(=O)[O-].CC(=O)[O-].[Cr+3]	–	13µM	–	–	–	–
CC(C)(C)c1cc(O)ccc1O	–[15.4 µM]	–[11.4 µM]	20µM	–	–[11.4 µM]	–
C=C[C@@H]1CN2CC[C@@H]1C[C@H]2[C@H](O)c1ccnc2ccccc12	·	?	·	–	–	·
